This note sets out measurements from PubChem BioAssay (NCI).

Molecules are shown by their SMILES. The panel holds about 83,000 compounds, 20% with a hit somewhere; the sample as a whole holds those more often.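 Activity criterion: percent growth below 10, measured after cells in 96-well plates were exposed to a single compound concentration for 48 hours.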 Values without a mark were called inactive. Activity calls are given as the source filed them.

Some test systems named below: NCI-H23 lung; NCI-H226 lung; NCI-H322M lung; HOP-62 NSCLC; NCI-H460 lung; HOP-92 NSCLC; NCI-H522 lung; A549/ATCC NSCLC; 786-0 renal; COLO 205 colon; DU-145 prostate; K-562 leukemia; MDA-MB-231 breast; RXF 393 renal; SF-268 CNS; SF-295 CNS; SF-539 CNS; UACC-257 melanoma; M14 melanoma; MALME-3M melanoma.
What all share (assay): NCI-60 one-dose screen, 48 h (100 = growth as untreated, 0 = no growth, -100 = all killed)
Common to all, as to conditions: 10 µM

On to `Cn1c(=O)c2[nH]c(C(O)c3ccc(Cl)cc3)nc2n(C)c1=O` (stereo not given), for which the growth with NCI-H23 lung was 98.8%; with NCI-H226 lung it was 103%; in the assay with NCI-H322M lung it was 111%; with HOP-62 NSCLC, 94.7%; in the assay with NCI-H460 lung, 100%; in the assay on HOP-92 NSCLC it was 76.1%. In addition, the growth was 96.7% with NCI-H522 lung; 96.3% with A549/ATCC NSCLC; 98.6% in the assay on 786-0 renal; 102% in the assay with COLO 205 colon; 104% with DU-145 prostate; 113% in the assay with K-562 leukemia. For the same compound, the growth was 100% in the assay on MDA-MB-231 breast; 120% with RXF 393 renal; 104% in the assay with SF-268 CNS; 104% in the assay on SF-295 CNS; 105% in the assay with SF-539 CNS; 97.7% in the assay on UACC-257 melanoma. Moreover, the growth in the assay with M14 melanoma was 90.6%.
In the case of `CCSc1nc2c([nH]1)c(=O)n(C)c(=S)n2C`, the growth was 98.6% with NCI-H23 lung; 117% with NCI-H226 lung; 117% with NCI-H322M lung; 98% in the assay with HOP-62 NSCLC; 107% in the assay with NCI-H460 lung; 103% in the assay on HOP-92 NSCLC. The growth in the assay with NCI-H522 lung is 102%; in the assay with A549/ATCC NSCLC it was 107%; in the assay on 786-0 renal, 100%; with COLO 205 colon, 106%; with DU-145 prostate, 112%; in the assay on K-562 leukemia it was 115%. For the same compound, the growth is 116% with MDA-MB-231 breast; 117% in the assay on RXF 393 renal; 106% in the assay with SF-268 CNS; 114% in the assay on SF-295 CNS; 97.9% in the assay with SF-539 CNS; 108% with UACC-257 melanoma. In the assay on M14 melanoma, the growth is 109%.
For the compound `Cc1ccc(NS(=O)(=O)c2ccccc2)c(NS(=O)(=O)c2ccccc2)c1`, the growth with NCI-H23 lung is 87.1%; with NCI-H226 lung, 105%; in the assay with NCI-H322M lung, 109%; with HOP-62 NSCLC, 86.5%; in the assay on NCI-H460 lung, 102%; with HOP-92 NSCLC, 93.5%. Also, the growth in the assay with NCI-H522 lung is 102%; in the assay with A549/ATCC NSCLC, 103%; in the assay on 786-0 renal it was 108%; with COLO 205 colon, 97.5%; in the assay with DU-145 prostate, 92.8%; with K-562 leukemia it was 108%. The growth with MDA-MB-231 breast is 103%; in the assay on RXF 393 renal, 130%; in the assay with SF-268 CNS, 102%; in the assay with SF-295 CNS, 104%; in the assay on SF-539 CNS it was 110%; in the assay with UACC-257 melanoma it was 107%. Besides, the growth in the assay on M14 melanoma was 102%.
For the compound `O=c1oc2cc(OS(=O)(=O)C3CC3)ccc2c2c1CCCCCC2`, the growth in the assay with NCI-H23 lung was 70.4%; in the assay with NCI-H226 lung, 67.2%; in the assay on NCI-H322M lung, 104%; in the assay on HOP-62 NSCLC, 83.2%; in the assay with NCI-H460 lung it was 86.2%; in the assay with HOP-92 NSCLC, 85.2%. In addition, the growth in the assay on NCI-H522 lung was 79.2%; in the assay on 786-0 renal it was 93%; in the assay with COLO 205 colon, 40.9%; with DU-145 prostate it was 91.4%; in the assay on K-562 leukemia it was 51.2%; in the assay with MALME-3M melanoma, 95.3%. The growth with MDA-MB-231 breast is 78.3%; with RXF 393 renal, 88.3%; in the assay with SF-268 CNS, 94.4%; in the assay with SF-295 CNS, 75.3%; in the assay with SF-539 CNS, 82.2%; in the assay on UACC-257 melanoma, 92.8%.
For the compound `COC(=O)c1ccc(Cn2ccc(=O)[nH]c2=O)cc1`, the growth in the assay on NCI-H23 lung was 105%; in the assay with NCI-H226 lung, 103%; in the assay on NCI-H322M lung it was 116%; in the assay with HOP-62 NSCLC it was 106%; in the assay on NCI-H460 lung, 114%; in the assay with HOP-92 NSCLC, 99.3%. Moreover, the growth with NCI-H522 lung was 93.2%; in the assay with A549/ATCC NSCLC, 105%; with 786-0 renal, 80.5%; with COLO 205 colon, 113%; in the assay with DU-145 prostate it was 105%; in the assay on K-562 leukemia, 113%. The growth is 99.4% in the assay on MDA-MB-231 breast; 108% in the assay on RXF 393 renal; 119% in the assay on SF-268 CNS; 109% with SF-295 CNS; 83.8% in the assay on SF-539 CNS; 112% in the assay on UACC-257 melanoma. Also, the growth in the assay on M14 melanoma is 102%.
Regarding `COc1cc(/C=C/C(=O)c2cc(-c3ccccc3)ccc2O)cc(OC)c1OC`, the growth in the assay with NCI-H23 lung was 66.3%; with NCI-H226 lung it was 93.4%; with NCI-H322M lung it was 86.1%; in the assay with HOP-62 NSCLC, 83.8%; with NCI-H460 lung, 67.6%; in the assay on HOP-92 NSCLC it was 61.3%. Moreover, the growth with NCI-H522 lung is 54.9%; in the assay on A549/ATCC NSCLC it was 85%; in the assay on 786-0 renal it was 94%; in the assay on COLO 205 colon, 91.5%; with DU-145 prostate, 91%; in the assay with K-562 leukemia it was 34%. Also, the growth in the assay with MDA-MB-231 breast is 71%; in the assay on RXF 393 renal it was 97.8%; in the assay with SF-268 CNS it was 83.2%; in the assay on SF-295 CNS it was 74.6%; with SF-539 CNS, 80.2%; in the assay on UACC-257 melanoma it was 69.9%. In addition, the growth in the assay on M14 melanoma was 96.7%.
In the case of `Oc1ccc(/C=N\Nc2ccccn2)c(O)c1`, the growth is 1.98% (active) in the assay with NCI-H23 lung; 41.7% with NCI-H226 lung; -5.61% (active) in the assay with NCI-H322M lung; 2.96% (active) in the assay on HOP-62 NSCLC; 3.15% (active) in the assay on NCI-H460 lung; 38.1% with HOP-92 NSCLC. Besides, the growth in the assay with NCI-H522 lung is 23.7%; in the assay with A549/ATCC NSCLC it was 26.6%; in the assay with 786-0 renal it was -13.2% (active); in the assay on COLO 205 colon, 69.1%; with DU-145 prostate, 11.1%; in the assay with K-562 leukemia, 24.3%. Also, the growth was 37.8% in the assay with MDA-MB-231 breast; 28.5% in the assay on RXF 393 renal; 16.4% in the assay with SF-268 CNS; -4.28% (active) in the assay on SF-295 CNS; -0.82% (active) in the assay on SF-539 CNS; 30.3% in the assay with UACC-257 melanoma. Moreover, the growth in the assay on M14 melanoma is -36.2% (active).
As to `O=C(NNc1nc(N2CCCC2)nc(N2CCCC2)n1)c1ccccc1`, the growth is 99.3% with NCI-H23 lung; 107% in the assay on NCI-H226 lung; 94.9% with NCI-H322M lung; 101% in the assay on HOP-62 NSCLC; 117% with NCI-H460 lung; 83.5% with HOP-92 NSCLC. The growth is 94.2% in the assay with NCI-H522 lung; 104% in the assay on A549/ATCC NSCLC; 121% in the assay with 786-0 renal; 109% in the assay with COLO 205 colon; 107% with DU-145 prostate; 100% in the assay with MDA-MB-231 breast. Moreover, the growth in the assay with RXF 393 renal was 116%; in the assay on SF-268 CNS, 106%; in the assay with SF-295 CNS it was 128%; in the assay on SF-539 CNS it was 113%; with UACC-257 melanoma it was 96.6%; in the assay with M14 melanoma, 132%.
